Among the test systems are NCI-H23 lung; NCI-H226 lung; NCI-H322M lung; HOP-62 NSCLC; NCI-H460 lung; HOP-92 NSCLC; NCI-H522 lung; A549/ATCC NSCLC; 786-0 renal; COLO 205 colon; DU-145 prostate; K-562 leukemia; MALME-3M melanoma; MDA-MB-231 breast; RXF 393 renal; SF-268 CNS; SF-295 CNS; SF-539 CNS; UACC-257 melanoma; M14 melanoma.
What all share (assay): NCI-60 one-dose screen, 48 h (100 = growth as untreated, 0 = no growth, -100 = all killed)
Details in all cases: 10 µM unless noted

The panel holds about 83,000 compounds, 20% with a hit somewhere; the sample as a whole holds those more often.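 A percent growth of 40 corresponds to 60% growth inhibition; 0 means no net growth; -100 means all cells died. Active threshold: below 10.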 Unmarked numbers belong to inactive results. Active and inactive are the calls of the source.

`CCN(CC)CCOc1ccc(C(=C(C)c2ccc(OC)cc2)c2ccc(OCCN(CC)CC)cc2)cc1`: the growth is 57.8% with NCI-H23 lung; 61.2% with NCI-H226 lung; 33.5% with NCI-H322M lung; 4.72% (active) in the test with HOP-62 NSCLC; 1.96% (active) with NCI-H460 lung; -4.16% (active) in the test with HOP-92 NSCLC. The growth in the test with NCI-H522 lung is -4.16% (active); with A549/ATCC NSCLC it was 12.3%; in the test on 786-0 renal, -51.1% (active); with COLO 205 colon, -56.5% (active); in the test with DU-145 prostate it was 37.8%; with K-562 leukemia, -12.4% (active). In addition, the growth is -92.1% (active) with MALME-3M melanoma; -54.3% (active) in the test on MDA-MB-231 breast; -77.8% (active) in the test with RXF 393 renal; 6.51% (active) in the test on SF-268 CNS; -64.1% (active) in the test with SF-295 CNS; -88.2% (active) in the test on SF-539 CNS. For the same compound, the growth in the test on UACC-257 melanoma is -67.2% (active); in the test with M14 melanoma it was -70.4% (active).

For the compound `Cc1ccc(S(=O)(=O)c2nc(-c3ccc(F)cc3)oc2S(C)(=O)=O)cc1`, the growth with NCI-H23 lung was 71.2%; with NCI-H226 lung, 83.6%; in the test on NCI-H322M lung, 95.9%; in the test on HOP-62 NSCLC it was 99.8%; in the test with NCI-H460 lung, 101%; with HOP-92 NSCLC, 63%. Further, the growth was 61% in the test with NCI-H522 lung; 96.4% in the test on A549/ATCC NSCLC; 80.6% with 786-0 renal; 95.1% with COLO 205 colon; 77% in the test with DU-145 prostate; 1.76% (active) in the test with K-562 leukemia. The growth in the test on MALME-3M melanoma was -45.6% (active); in the test with MDA-MB-231 breast it was 65%; in the test on RXF 393 renal, 40.3%; in the test with SF-268 CNS, 95.1%; with SF-295 CNS, 95.4%; with SF-539 CNS, 58.1%. For the same compound, the growth in the test on UACC-257 melanoma was 90.3%; in the test on M14 melanoma it was 64%.

Consider `Clc1ccc(CSc2nnc(-c3ccc(Cl)cc3)n2-c2ccccc2)cc1`, for which the growth with NCI-H23 lung is 79.8%; in the test on NCI-H226 lung, 46.1%; in the test with NCI-H322M lung, 92.7%; in the test on HOP-62 NSCLC it was 92.4%; in the test on NCI-H460 lung, 85.8%; in the test with HOP-92 NSCLC, 89.5%. For the same compound, the growth with NCI-H522 lung was 70.1%; in the test on A549/ATCC NSCLC, 80.3%; in the test on 786-0 renal, 59.7%; in the test on COLO 205 colon, 122%; in the test on DU-145 prostate it was 95.8%; in the test with K-562 leukemia it was 91.3%. Moreover, the growth with MALME-3M melanoma was 86.3%; in the test with MDA-MB-231 breast, 77.7%; in the test with RXF 393 renal, 57.1%; in the test on SF-268 CNS, 70.2%; in the test with SF-295 CNS, 78.4%; in the test on SF-539 CNS, 65.1%. Further, the values for the growth in the test with UACC-257 melanoma and in the test on M14 melanoma were 87.6% and 85.4%, respectively.

Regarding `Cc1ccc2c(n1)C(=O)C(Cl)=C(Nc1ccccc1C(=O)OC(C)(C)C)C2=O`, the growth in the test with NCI-H23 lung is 10.6%; in the test with NCI-H226 lung it was 74.9%; with NCI-H322M lung it was 98.7%; in the test on HOP-62 NSCLC, 95.3%; in the test with NCI-H460 lung, 86.2%; in the test with HOP-92 NSCLC it was -72% (active). For the same compound, the growth was -33.8% (active) in the test with NCI-H522 lung; 102% with A549/ATCC NSCLC; -79.2% (active) in the test with 786-0 renal; -66.1% (active) with COLO 205 colon; -56.2% (active) with DU-145 prostate; -15.7% (active) with K-562 leukemia. Besides, the growth was -45.9% (active) in the test on MALME-3M melanoma; 55.5% in the test with MDA-MB-231 breast; -81.7% (active) in the test on RXF 393 renal; 79.6% in the test with SF-268 CNS; 91.8% in the test on SF-295 CNS; 83.1% in the test on SF-539 CNS. Also, the growth with UACC-257 melanoma was -63.5% (active); in the test on M14 melanoma, -10.6% (active).

Take `CN1CCN(c2ccc(Nc3nc(NCCCNS(=O)(=O)c4cccc(F)c4)c4sccc4n3)cc2)CC1`: the growth in the test on NCI-H23 lung was 84%; in the test with NCI-H226 lung it was 112%; in the test on NCI-H322M lung, 68%; with HOP-62 NSCLC it was 96.6%; in the test on NCI-H460 lung, 19.9%; with HOP-92 NSCLC, 58.7%. The growth is -1.42% (active) with NCI-H522 lung; 44.8% in the test with A549/ATCC NSCLC; -24.1% (active) in the test on 786-0 renal; 27.1% in the test with COLO 205 colon; 43.4% in the test on DU-145 prostate; 12.5% in the test with K-562 leukemia. In addition, the growth in the test with MALME-3M melanoma was -83.6% (active); in the test with MDA-MB-231 breast, 36.1%; in the test with RXF 393 renal, -71.4% (active); in the test on SF-268 CNS, 44.2%; in the test with SF-295 CNS, 6.24% (active); in the test on SF-539 CNS, -80.4% (active). The figures for the growth in the test on UACC-257 melanoma and with M14 melanoma were -64% (active) and -62.2% (active), respectively.

For the compound `Cc1csc(/N=C(N)/N=C(\N)c2cccc(C#N)c2)n1`, the growth with NCI-H23 lung was 84.5%; with NCI-H226 lung, 86.5%; in the test with NCI-H322M lung, 96.6%; with HOP-62 NSCLC, 64.6%; in the test on NCI-H460 lung, 64.8%; in the test with HOP-92 NSCLC, 27%. For the same compound, the growth in the test on NCI-H522 lung was 79.6%; in the test with A549/ATCC NSCLC, 71.9%; in the test with 786-0 renal, 87.8%; with COLO 205 colon, 76.1%; in the test on DU-145 prostate it was 97.8%; with K-562 leukemia, 43.5%. The growth in the test on MALME-3M melanoma is 68.8%; in the test with MDA-MB-231 breast it was 88.7%; with RXF 393 renal, 73.9%; in the test with SF-268 CNS, 77.4%; in the test on SF-295 CNS, 51.7%; with SF-539 CNS, 76.7%. In addition, the growth in the test with UACC-257 melanoma was 80.8%; in the test on M14 melanoma it was 45.2%.

Regarding `CCCCSC1=C(Cl)CN(c2ccc(Cl)cc2)C1=O`, the growth is 102% in the test on NCI-H23 lung; 96.1% with NCI-H226 lung; 107% with NCI-H322M lung; 106% with HOP-62 NSCLC; 93.4% in the test with NCI-H460 lung; 96.6% in the test on HOP-92 NSCLC. Also, the growth is -4.15% (active) in the test on NCI-H522 lung; 102% in the test with A549/ATCC NSCLC; 99.2% with 786-0 renal; 125% in the test on COLO 205 colon; 106% with DU-145 prostate; 82.6% with K-562 leukemia. For the same compound, the growth in the test on MALME-3M melanoma was 103%; in the test on MDA-MB-231 breast, 104%; with RXF 393 renal it was 109%; with SF-268 CNS, 105%; with SF-295 CNS, 93%; in the test with SF-539 CNS, 85.2%. The figures for the growth in the test on UACC-257 melanoma and in the test with M14 melanoma were 107% and 96.5%, respectively.

Take `Brc1ccc(-c2cc(-c3ccc4c(c3)OCCO4)n[nH]2)s1`: the growth with NCI-H23 lung is 40.6%; with NCI-H226 lung, 75.4%; with NCI-H322M lung it was 42.7%; in the test with HOP-62 NSCLC, 51.3%; with NCI-H460 lung, 14.3%; in the test on HOP-92 NSCLC, 64.2%. Further, the growth in the test with NCI-H522 lung is 20.9%; with A549/ATCC NSCLC it was 33.3%; in the test on 786-0 renal it was 73.5%; with COLO 205 colon it was 28.7%; with DU-145 prostate, 39.8%; in the test on K-562 leukemia, 12.4%. Further, the growth was 45.8% in the test on MALME-3M melanoma; 41.9% in the test on MDA-MB-231 breast; 32% with RXF 393 renal; 62.4% with SF-268 CNS; 18.4% in the test on SF-295 CNS; 23.5% in the test with SF-539 CNS. Also, the growth in the test with UACC-257 melanoma was 75.1%; in the test with M14 melanoma, 21.3%.

Values taken from PubChem BioAssay (NCI).
